# Reference: the supplement of paper PMC8728848
# This is one part of a sample in which the strongest signals are shown more often than they occur.
# B1: B936 (Bifidobacterium sp) (protein)
# chain: MKNWKKAIALVASAAALVSVAACGPSNAGGSSDSGKKTVGFVAVGPEGGFRTANEKDIQKAFEDAGFDLTYSPTQNNDQQKQIQAFNKFVNDEVDAIILSSTEDSGWDDSLKKAAEAEIPVFTVDRNVDVKDAEAKKAIVAHIGPSNVWCGEQAAEFVNKNFPDGANGFILEGPAGLSVVKDRGTGWGNKVASNVKVLESQSANWSTDEAKTVTAGLLDKYKSDNPQFIFAQNDEMGLGAAQAVDAAGLKGKVKIITIDGTKNALQALVDGDLSYVIEYNPIFGKETAQAVKDYLDGKTVEKDIEIESKTFDAASAKEALDNNTRAY
# Legend:
# Assay in all cases: glycan array binding signal (z-score within array); higher = stronger binding
# Settings in all cases: glycan notation: IUPAC condensed, linker removed
# [1] = biological target: Gal(b1-4)GlcNAc(b1-2)[Gal(b1-4)GlcNAc(b1-6)]Man(a1-6)[GlcNAc(b1-4)][Gal(b1-4)GlcNAc(b1-2)Man(a1-3)]Man(b1-4)GlcNAc(b1-4)GlcNAc
# How it was run: (§1)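 From the Consortium for Functional Glycomics database, 3228 arrays were curated, keeping only those whose protein sequence was available. Binding is given as a within-array Z-score averaged across arrays sharing a protein sequence and across linkers. Negative Z-scores can be read as non-binding.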
# [2] = biological target: Gal(b1-4)GlcNAc(b1-3)Gal(b1-4)Glc
# How it was run: as §1
# [3] = biological target: Gal(b1-4)GlcNAc(b1-6)[Gal(b1-3)]GalNAc
# How it was run: as §1
# Gal3S(b1-3)GlcNAc = biological target: Gal3S(b1-3)GlcNAc
# How it was run: as §1
# Gal6S(b1-4)GlcNAc6S = biological target: Gal6S(b1-4)GlcNAc6S
# How it was run: as §1
# [4] = biological target: GalNAc(b1-4)GlcNAc(b1-2)Man(a1-3)[GalNAc(b1-4)GlcNAc(b1-2)Man(a1-6)]Man(b1-4)GlcNAc(b1-4)GlcNAc
# How it was run: as §1
# GlcA(b1-3)Gal = biological target: GlcA(b1-3)Gal
# How it was run: as §1
# [5] = biological target: GlcNAc(a1-3)Gal(b1-4)GlcNAc
# How it was run: as §1
# [6] = biological target: GlcNAc(b1-3)Gal(b1-4)GlcNAc(b1-3)Gal(b1-4)GlcNAc(b1-2)Man(a1-3)[GlcNAc(b1-3)Gal(b1-4)GlcNAc(b1-3)Gal(b1-4)GlcNAc(b1-2)Man(a1-6)]Man(b1-4)GlcNAc(b1-4)GlcNAc
# How it was run: as §1
# [7] = biological target: GlcNAc(b1-3)Gal(b1-4)GlcNAc(b1-3)Gal(b1-4)GlcNAc(b1-3)Gal(b1-4)GlcNAc(b1-3)Gal(b1-4)GlcNAc(b1-2)Man(a1-3)[GlcNAc(b1-3)Gal(b1-4)GlcNAc(b1-3)Gal(b1-4)GlcNAc(b1-3)Gal(b1-4)GlcNAc(b1-3)Gal(b1-4)GlcNAc(b1-2)Man(a1-6)]Man(b1-4)GlcNAc(b1-4)GlcNAc
# How it was run: as §1
# [8] = biological target: GlcNAc(b1-3)Gal(b1-4)GlcNAc(b1-3)GalNAc
# How it was run: as §1
# [9] = biological target: GlcNAc(b1-6)Gal(b1-4)GlcNAc
# How it was run: as §1
# Man(a1-3)[Man(a1-6)]Man = biological target: Man(a1-3)[Man(a1-6)]Man
# How it was run: as §1
# [10] = biological target: Neu5Ac(a2-3)Gal(b1-3)GlcNAc(b1-2)Man
# How it was run: as §1
# [11] = biological target: Neu5Ac(a2-3)Gal(b1-3)[Fuc(a1-4)]GlcNAc(b1-3)Gal(b1-4)[Fuc(a1-3)]GlcNAc
# How it was run: as §1
# [12] = biological target: Neu5Ac(a2-3)Gal(b1-4)GlcNAc(b1-2)[Neu5Ac(a2-3)Gal(b1-4)GlcNAc(b1-4)]Man(a1-3)[GlcNAc(b1-4)][Neu5Ac(a2-3)Gal(b1-4)GlcNAc(b1-2)[Neu5Ac(a2-3)Gal(b1-4)GlcNAc(b1-6)]Man(a1-6)]Man(b1-4)GlcNAc(b1-4)GlcNAc
# How it was run: as §1
# [13] = biological target: Neu5Ac(a2-3)Gal(b1-4)GlcNAc(b1-2)[Neu5Ac(a2-3)Gal(b1-4)GlcNAc(b1-4)]Man(a1-3)[GlcNAc(b1-4)][Neu5Ac(a2-3)Gal(b1-4)GlcNAc(b1-4)Man(a1-6)]Man(b1-4)GlcNAc(b1-4)GlcNAc
# How it was run: as §1
# [14] = biological target: Neu5Ac(a2-6)Gal(b1-4)GlcNAc(b1-2)Man(a1-6)Man(b1-4)GlcNAc(b1-4)GlcNAc
# How it was run: as §1
# [15] = biological target: Neu5Ac(a2-6)Gal(b1-4)GlcNAc(b1-2)Man(a1-6)[Gal(b1-4)GlcNAc(b1-2)Man(a1-3)]Man(b1-4)GlcNAc(b1-4)GlcNAc
# How it was run: as §1
# [16] = biological target: Neu5Ac(a2-6)Gal(b1-4)GlcNAc(b1-3)GalNAc
# How it was run: as §1
# [17] = biological target: Neu5Ac(a2-8)Neu5Ac(a2-3)[GalNAc(b1-4)]Gal(b1-4)Glc
# How it was run: as §1
# [18] = biological target: Neu5Ac9Ac(a2-3)Gal(b1-3)GlcNAc
# How it was run: as §1
# [19] = biological target: Neu5Gc(a2-3)Gal(b1-3)[Fuc(a1-4)]GlcNAc
# How it was run: as §1
# [20] = biological target: Neu5Gc(a2-3)Gal(b1-4)[Fuc(a1-3)]GlcNAc
# How it was run: as §1
binder,measurement,setting,value
B1,glycan array binding signal (z-score),[1],-0.558
same,glycan array binding signal (z-score),[2],3.24
same,glycan array binding signal (z-score),[3],0.173
same,glycan array binding signal (z-score),Gal3S(b1-3)GlcNAc,0.121
same,glycan array binding signal (z-score),Gal6S(b1-4)GlcNAc6S,0.127
same,glycan array binding signal (z-score),[4],3.25
same,glycan array binding signal (z-score),GlcA(b1-3)Gal,-0.516
same,glycan array binding signal (z-score),[5],0.799
same,glycan array binding signal (z-score),[6],0.824
same,glycan array binding signal (z-score),[7],-0.371
same,glycan array binding signal (z-score),[8],-0.806
same,glycan array binding signal (z-score),[9],-0.106
same,glycan array binding signal (z-score),Man(a1-3)[Man(a1-6)]Man,-0.318
same,glycan array binding signal (z-score),[10],0.307
same,glycan array binding signal (z-score),[11],0.193
same,glycan array binding signal (z-score),[12],-0.471
same,glycan array binding signal (z-score),[13],0.275
same,glycan array binding signal (z-score),[14],0.197
same,glycan array binding signal (z-score),[15],-0.37
same,glycan array binding signal (z-score),[16],2.06
same,glycan array binding signal (z-score),[17],-0.488
same,glycan array binding signal (z-score),[18],-0.521
same,glycan array binding signal (z-score),[19],0.081
same,glycan array binding signal (z-score),[20],-0.593
